We go through 16 compounds from ChEMBL document CHEMBL1961873, “Compounds: GSK PKIS; Assays: Nanosyn kinase panel” (2012).

Assay [1] deals with Epidermal growth factor receptor (Homo sapiens), P00533 [T790M]. The note with it: at 1 µM.
The subject of assay [2] is Epidermal growth factor receptor (Homo sapiens), P00533 [L858R,T790M]. The conditions noted are these: at 0.1 µM.
The test system is the same in assay [3]. The conditions noted are these: at 1 µM.
Assay [4] has as its target Ephrin type-A receptor 2 (Homo sapiens) (UniProt P29317). The conditions noted are these: at 0.1 µM.
Assay [5] has the same target. The note with it: at 1 µM.
In assay [6] the target is T1, Ephrin type-A receptor 3 (Homo sapiens) (UniProt P29320).
T1 sequence (whole entry): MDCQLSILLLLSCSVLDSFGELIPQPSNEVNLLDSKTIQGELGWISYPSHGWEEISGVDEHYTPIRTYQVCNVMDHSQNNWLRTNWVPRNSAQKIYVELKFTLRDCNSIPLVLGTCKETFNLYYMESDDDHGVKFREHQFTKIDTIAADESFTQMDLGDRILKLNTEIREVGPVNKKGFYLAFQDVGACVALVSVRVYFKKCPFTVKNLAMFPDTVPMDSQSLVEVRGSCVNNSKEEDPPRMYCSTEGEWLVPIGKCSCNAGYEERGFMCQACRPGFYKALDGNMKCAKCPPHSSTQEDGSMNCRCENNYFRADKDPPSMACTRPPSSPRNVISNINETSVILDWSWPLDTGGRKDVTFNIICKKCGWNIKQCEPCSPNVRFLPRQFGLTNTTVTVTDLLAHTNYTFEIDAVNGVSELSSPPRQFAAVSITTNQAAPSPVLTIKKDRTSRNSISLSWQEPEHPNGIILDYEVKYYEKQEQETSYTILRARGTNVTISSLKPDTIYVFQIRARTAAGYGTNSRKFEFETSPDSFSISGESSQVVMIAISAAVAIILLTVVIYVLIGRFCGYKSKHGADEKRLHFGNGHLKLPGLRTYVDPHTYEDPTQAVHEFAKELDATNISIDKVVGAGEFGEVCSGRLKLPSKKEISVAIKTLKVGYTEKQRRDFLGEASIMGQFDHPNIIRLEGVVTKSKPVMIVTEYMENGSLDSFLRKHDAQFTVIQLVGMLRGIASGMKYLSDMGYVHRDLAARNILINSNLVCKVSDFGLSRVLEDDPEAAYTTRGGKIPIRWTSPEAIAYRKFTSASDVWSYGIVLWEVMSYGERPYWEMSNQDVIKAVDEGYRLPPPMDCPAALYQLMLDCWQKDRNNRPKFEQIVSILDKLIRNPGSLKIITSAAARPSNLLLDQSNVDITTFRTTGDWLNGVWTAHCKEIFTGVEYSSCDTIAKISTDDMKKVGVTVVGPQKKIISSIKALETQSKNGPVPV
The conditions noted are these: at 0.1 µM.

For assay [7], the target named is T1, Ephrin type-A receptor 3 (Homo sapiens). The conditions noted are these: at 1 µM.
Assay [8] concerns the target Ephrin type-A receptor 4 (Homo sapiens) (UniProt P54764). The conditions noted are these: at 0.1 µM.
Assay [9] shares this target. The conditions noted are these: at 1 µM.
The target of assay [10] is T2, Ephrin type-B receptor 2 (Homo sapiens) (UniProt P29323).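 Further: reported as mean inhibition of EPHB2, from the GSK PKIS dataset.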
T2 sequence (whole entry): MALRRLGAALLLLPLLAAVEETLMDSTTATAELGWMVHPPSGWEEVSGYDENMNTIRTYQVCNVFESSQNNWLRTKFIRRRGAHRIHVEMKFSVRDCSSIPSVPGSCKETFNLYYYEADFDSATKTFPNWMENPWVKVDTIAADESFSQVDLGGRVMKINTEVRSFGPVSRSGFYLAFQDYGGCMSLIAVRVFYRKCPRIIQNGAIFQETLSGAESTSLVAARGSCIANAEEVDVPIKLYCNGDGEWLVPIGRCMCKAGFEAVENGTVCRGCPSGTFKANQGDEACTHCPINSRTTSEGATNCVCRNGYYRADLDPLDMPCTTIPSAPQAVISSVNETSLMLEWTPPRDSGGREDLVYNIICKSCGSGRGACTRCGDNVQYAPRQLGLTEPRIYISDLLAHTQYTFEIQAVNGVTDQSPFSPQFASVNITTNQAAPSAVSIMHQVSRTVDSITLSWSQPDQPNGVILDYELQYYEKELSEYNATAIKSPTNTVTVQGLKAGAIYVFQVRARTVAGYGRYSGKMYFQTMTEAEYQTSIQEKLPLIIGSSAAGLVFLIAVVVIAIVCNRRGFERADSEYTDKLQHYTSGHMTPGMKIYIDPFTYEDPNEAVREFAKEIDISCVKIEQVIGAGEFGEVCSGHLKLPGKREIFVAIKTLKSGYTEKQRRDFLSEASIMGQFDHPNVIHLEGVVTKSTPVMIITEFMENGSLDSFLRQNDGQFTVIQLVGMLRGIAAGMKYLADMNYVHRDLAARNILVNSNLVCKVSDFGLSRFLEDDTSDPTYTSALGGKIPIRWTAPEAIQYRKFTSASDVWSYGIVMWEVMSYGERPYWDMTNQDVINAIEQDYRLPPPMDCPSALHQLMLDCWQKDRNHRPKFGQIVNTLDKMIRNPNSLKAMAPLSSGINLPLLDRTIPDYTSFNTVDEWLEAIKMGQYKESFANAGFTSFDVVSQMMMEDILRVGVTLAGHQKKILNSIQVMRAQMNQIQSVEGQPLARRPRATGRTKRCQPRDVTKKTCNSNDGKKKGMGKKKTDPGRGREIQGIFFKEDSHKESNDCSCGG
The note with it: at 0.1 µM.

Sequence of Epidermal growth factor receptor (Homo sapiens), P00533 [L858R,T790M] (P00533 whole entry T790M/L858R, looked up): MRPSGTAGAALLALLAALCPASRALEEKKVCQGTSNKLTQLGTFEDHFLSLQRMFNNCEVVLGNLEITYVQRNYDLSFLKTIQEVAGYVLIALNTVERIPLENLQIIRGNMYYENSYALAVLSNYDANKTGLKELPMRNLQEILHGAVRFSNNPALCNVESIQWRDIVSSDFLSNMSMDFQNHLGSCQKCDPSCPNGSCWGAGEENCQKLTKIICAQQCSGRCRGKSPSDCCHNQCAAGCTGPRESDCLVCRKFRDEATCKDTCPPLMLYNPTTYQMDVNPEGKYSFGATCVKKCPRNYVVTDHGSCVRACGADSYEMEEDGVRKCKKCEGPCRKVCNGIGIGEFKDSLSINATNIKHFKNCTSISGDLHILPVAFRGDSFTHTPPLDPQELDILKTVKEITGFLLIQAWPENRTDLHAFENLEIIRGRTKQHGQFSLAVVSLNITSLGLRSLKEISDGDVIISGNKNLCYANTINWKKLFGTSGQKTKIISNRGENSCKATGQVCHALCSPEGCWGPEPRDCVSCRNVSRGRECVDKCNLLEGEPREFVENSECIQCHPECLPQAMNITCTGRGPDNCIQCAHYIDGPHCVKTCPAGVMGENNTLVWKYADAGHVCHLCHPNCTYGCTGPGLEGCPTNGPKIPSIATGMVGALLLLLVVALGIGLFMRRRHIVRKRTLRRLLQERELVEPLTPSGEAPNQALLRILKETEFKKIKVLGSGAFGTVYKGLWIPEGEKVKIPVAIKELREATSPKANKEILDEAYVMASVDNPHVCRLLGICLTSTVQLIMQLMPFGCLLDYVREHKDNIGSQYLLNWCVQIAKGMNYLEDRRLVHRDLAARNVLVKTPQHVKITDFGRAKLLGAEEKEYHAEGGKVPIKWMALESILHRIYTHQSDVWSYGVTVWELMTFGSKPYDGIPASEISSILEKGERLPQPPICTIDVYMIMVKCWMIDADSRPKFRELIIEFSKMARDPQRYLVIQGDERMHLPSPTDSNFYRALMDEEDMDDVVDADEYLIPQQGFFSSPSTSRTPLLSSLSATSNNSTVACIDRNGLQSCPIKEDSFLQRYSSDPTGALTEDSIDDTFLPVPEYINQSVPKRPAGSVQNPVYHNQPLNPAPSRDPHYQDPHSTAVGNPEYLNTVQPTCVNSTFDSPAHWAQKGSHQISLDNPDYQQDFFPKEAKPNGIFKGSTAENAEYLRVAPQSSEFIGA
Sequence of Ephrin type-A receptor 2 (Homo sapiens) (P29317 whole entry): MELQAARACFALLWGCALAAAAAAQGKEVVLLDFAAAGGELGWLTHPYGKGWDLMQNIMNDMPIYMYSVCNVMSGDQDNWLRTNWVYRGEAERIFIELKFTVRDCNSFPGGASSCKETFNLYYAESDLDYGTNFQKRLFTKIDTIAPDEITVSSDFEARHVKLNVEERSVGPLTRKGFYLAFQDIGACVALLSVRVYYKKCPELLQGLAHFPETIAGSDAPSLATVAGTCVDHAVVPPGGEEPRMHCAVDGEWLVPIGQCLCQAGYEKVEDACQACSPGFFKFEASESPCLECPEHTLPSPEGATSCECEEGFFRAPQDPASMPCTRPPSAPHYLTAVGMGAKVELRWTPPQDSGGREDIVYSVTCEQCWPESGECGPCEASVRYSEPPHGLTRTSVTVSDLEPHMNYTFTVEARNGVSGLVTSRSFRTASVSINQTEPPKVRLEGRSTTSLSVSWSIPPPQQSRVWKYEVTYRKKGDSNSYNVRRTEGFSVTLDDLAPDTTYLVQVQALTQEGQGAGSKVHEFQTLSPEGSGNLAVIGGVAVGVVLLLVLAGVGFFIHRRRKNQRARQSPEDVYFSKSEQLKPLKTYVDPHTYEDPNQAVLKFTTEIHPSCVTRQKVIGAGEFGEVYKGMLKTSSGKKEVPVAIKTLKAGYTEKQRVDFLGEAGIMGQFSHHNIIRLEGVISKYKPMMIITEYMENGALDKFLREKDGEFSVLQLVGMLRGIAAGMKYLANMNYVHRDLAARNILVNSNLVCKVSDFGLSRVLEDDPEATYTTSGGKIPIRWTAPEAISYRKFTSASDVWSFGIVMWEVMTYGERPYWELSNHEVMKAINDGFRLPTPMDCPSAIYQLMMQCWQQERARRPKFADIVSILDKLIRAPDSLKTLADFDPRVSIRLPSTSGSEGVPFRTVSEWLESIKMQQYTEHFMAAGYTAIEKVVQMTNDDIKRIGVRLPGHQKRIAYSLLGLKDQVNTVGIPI
Sequence of Ephrin type-A receptor 4 (Homo sapiens) (P54764 whole entry): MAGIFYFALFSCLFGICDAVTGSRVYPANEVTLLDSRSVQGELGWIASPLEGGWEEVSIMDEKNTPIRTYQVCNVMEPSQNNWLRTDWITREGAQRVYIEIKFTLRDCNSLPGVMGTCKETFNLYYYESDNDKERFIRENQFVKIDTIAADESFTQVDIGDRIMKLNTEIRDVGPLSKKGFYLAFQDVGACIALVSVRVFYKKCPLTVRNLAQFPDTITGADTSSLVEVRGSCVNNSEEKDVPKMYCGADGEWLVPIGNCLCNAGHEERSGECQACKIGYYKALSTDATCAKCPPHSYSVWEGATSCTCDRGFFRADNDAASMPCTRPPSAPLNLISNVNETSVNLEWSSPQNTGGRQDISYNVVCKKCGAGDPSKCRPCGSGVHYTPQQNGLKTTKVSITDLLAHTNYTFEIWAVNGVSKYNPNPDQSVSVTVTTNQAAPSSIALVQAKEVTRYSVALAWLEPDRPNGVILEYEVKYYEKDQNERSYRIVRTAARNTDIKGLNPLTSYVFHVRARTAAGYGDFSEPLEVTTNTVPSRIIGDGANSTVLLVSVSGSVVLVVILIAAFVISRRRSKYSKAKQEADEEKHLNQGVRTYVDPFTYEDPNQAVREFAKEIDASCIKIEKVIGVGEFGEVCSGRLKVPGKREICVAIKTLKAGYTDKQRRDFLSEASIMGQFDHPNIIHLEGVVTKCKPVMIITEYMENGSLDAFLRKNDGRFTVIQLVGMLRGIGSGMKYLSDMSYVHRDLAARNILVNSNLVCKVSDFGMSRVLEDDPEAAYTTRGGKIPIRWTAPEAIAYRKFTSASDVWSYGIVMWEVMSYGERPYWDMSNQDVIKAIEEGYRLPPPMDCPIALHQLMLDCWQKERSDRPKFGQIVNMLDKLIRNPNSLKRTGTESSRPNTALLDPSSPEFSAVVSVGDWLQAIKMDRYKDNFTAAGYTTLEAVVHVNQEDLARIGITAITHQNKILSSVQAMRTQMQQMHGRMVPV
Sequence of Epidermal growth factor receptor (Homo sapiens), P00533 [T790M] (P00533 whole entry T790M): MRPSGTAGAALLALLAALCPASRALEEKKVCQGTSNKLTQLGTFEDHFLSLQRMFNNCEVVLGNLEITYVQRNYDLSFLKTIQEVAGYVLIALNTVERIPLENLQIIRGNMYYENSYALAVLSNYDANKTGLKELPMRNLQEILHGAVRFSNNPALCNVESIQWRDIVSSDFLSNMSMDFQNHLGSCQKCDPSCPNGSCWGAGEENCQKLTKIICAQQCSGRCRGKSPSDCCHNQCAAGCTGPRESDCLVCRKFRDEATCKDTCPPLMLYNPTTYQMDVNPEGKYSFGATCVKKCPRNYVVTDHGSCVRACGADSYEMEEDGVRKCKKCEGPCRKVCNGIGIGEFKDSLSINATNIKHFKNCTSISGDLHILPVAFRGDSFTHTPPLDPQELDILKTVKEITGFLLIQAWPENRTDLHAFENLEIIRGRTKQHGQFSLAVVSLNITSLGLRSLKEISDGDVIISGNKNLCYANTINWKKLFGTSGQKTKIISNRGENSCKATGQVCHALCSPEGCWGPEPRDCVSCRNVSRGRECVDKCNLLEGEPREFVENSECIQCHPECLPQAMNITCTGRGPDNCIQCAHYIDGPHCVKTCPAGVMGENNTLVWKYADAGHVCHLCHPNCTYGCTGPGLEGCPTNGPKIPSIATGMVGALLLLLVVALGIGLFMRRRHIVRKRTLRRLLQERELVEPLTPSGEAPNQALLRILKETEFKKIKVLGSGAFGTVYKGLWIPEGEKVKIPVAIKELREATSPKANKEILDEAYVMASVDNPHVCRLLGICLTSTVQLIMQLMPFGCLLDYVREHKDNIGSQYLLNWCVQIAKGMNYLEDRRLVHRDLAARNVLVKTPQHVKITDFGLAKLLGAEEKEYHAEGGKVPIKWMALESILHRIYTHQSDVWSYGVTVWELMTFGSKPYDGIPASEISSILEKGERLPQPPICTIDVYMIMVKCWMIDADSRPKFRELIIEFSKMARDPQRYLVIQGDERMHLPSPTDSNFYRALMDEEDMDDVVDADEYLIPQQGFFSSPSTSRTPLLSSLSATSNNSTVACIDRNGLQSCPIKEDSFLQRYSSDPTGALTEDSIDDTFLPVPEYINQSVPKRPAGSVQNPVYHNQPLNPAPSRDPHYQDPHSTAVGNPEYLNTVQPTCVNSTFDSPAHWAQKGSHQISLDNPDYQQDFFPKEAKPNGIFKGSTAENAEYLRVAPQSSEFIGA

Turning to `COc1ccc2c(-c3ccnc(Nc4cccc(OC(F)(F)F)c4)n3)cnn2n1`, the inhibition in assay [1] is 3.37%; in assay [2], 2.65%; in [3] it was 2.88%; in [4] it was 1.21%; in assay [5], 2.29%; in [6], 6.89%. The inhibition in assay [7] came out at 7.93%; in assay [8], 11.3%; in [9] it was 24.1%; in assay [10] it was 5.72%.

As for `Nc1nc(-c2cccc(Cl)c2)c(-c2ccc3ncccc3n2)s1`, the inhibition in assay [1] stood at 6.65%; in assay [2] it was 5%; in [3], 7.85%; in [4] it was 0.6%; in assay [5], 0.92%; in [6] it was 4.59%. For the same compound, the inhibition in assay [7] came out at 4.27%; in assay [8], 11%; in assay [9], 14.8%; in assay [10], 6.05%.

`[O-][S+]1CCN(Cc2ccc(-c3ccc4ncnc(Nc5ccc(OCc6cccc(F)c6)c(Cl)c5)c4c3)o2)CC1`: the inhibition in assay [1] came to 22%; in assay [2], 1.22%; in assay [3], 5.52%; in assay [4], 1.19%; in assay [5] it was 0.52%; in [6] it was 5.19%. The inhibition was 2.42% in assay [7], 7.3% in [8], 11.6% in assay [9] and 9.52% in [10].

Consider `O=S(=O)(CCNCc1ccc(-c2ccc3ncnc(Nc4ccc(OCc5cccc(F)c5)c(Cl)c4)c3c2)o1)c1ccccc1`, for which the inhibition in [1] amounted to 6.26%; in assay [2], 1.22%; in assay [3], 1.97%; in assay [4], 1.86%; in assay [5], 1.73%; in [6], 4.61%. The inhibition in assay [7] is 6.18%; in assay [8], 5.63%; in assay [9], 13.3%; in [10] it was 14.7%.

With `c1cc(-c2cnn3nc(N4CCOCC4)ccc23)nc(NC2CC2)n1`, the inhibition turned out to be 0.49% in assay [1]; 1.11% in assay [2]; 1.53% in assay [3]; 2.12% in assay [4]; 0.18% in [5]; 5.23% in assay [6]. Further, the inhibition worked out at 5.8% in assay [7], 10.2% in [8], 10.9% in assay [9] and 10.2% in [10].

As for `COc1ccc(-c2cc(-c3c[nH]nc3-c3ccccn3)ccn2)cc1`, the inhibition was 4.53% in assay [1]; 2.1% in assay [2]; 4.71% in assay [3]; 2.38% in [4]; 1.07% in assay [5]; 4.5% in assay [6]. The inhibition stood at 7.51% in [7], 8.66% in [8], 14.1% in assay [9] and 7.99% in assay [10].

For the compound `Fc1ccc(-c2nn3ncccc3c2-c2ccnc(Nc3ccc4c(c3)OCCO4)n2)cc1`, the inhibition in [1] came out at 63.8%; in [2] it was 45.5%; in [3], 88.1%; in assay [4], 2.48%; in [5] it was 14.4%; in assay [6], 7.69%. In addition, the inhibition in assay [7] was determined as 18.2%; in [8], 17.1%; in [9], 55.5%; in assay [10] it was 34.3%.

Turning to `COC(=O)Nc1nc2ccc(S(=O)(=O)c3ccc(NC(=O)Nc4cc(C(F)(F)F)ccc4F)cc3)cc2[nH]1`, the inhibition in assay [1] is 0.19%; in assay [2], 0.89%; in assay [3], -0.68%; in assay [4] it was 2.49%; in assay [5] it was 6.48%; in assay [6], 3.46%. For the same compound, the inhibition in assay [7] came to 4.35%; in assay [8], 4.8%; in assay [9] it was 9.4%; in assay [10], 6.82%.

Take `CNC(=O)c1cncc(/C=C/c2ccccc2Cl)c1`: the inhibition in assay [1] is 5.34%; in assay [2], 1.14%; in assay [3], -0.51%; in assay [4], 3.31%; in assay [5] it was 2.6%; in assay [6] it was 1.03%. For the same compound, the inhibition in assay [7] is 1.99%; in assay [8], 3.99%; in assay [9], 15%; in assay [10], -0.8%.

`Cc1ccc2c(-c3ccnc(Nc4ccccc4)n3)c(-c3ccc(F)cc3)nn2n1`: the inhibition in [1] is 51.1%; in [2], 33.7%; in assay [3], 81.9%; in [4], 6.42%; in assay [5], 15%; in assay [6], 9.53%. For the same compound, the inhibition in [7] is 18.1%; in assay [8], 11.5%; in assay [9] it was 52.1%; in [10], 24.9%.

As to `O=C(O[C@H]1CN[C@H](C#Cc2cc3ncnc(Nc4ccc(Cc5ccccc5)cc4)c3s2)C1)N1CCOCC1`, the inhibition in [1] is 10.5%; in assay [2] it was -1.96%; in assay [3], -1.31%; in assay [4] it was -0.49%; in assay [5] it was -1.09%; in assay [6], 2.25%. In addition, the inhibition in assay [7] turned out to be 3.5%; in assay [8] it was 3.73%; in assay [9] it was 5.5%; in assay [10] it was 7.69%.

As to `NS(=O)(=O)c1ccc(N/N=C2\C(=O)Nc3ccc4ncccc4c32)cc1`, the inhibition in [1] is -0.36%; in [2], 1.77%; in assay [3], 5.28%; in assay [4], 1.99%; in [5], 9.56%; in [6], 5.42%. Further, the inhibition in assay [7] was 12.4%; in assay [8], 8.83%; in assay [9], 31%; in [10], 8.06%.

For `N#Cc1c(NC(=O)CN2CCOCC2)sc2c1CCCC2`, the inhibition in [1] worked out at 4.76%; in assay [2], 2.42%; in [3], 4.77%; in [4], 1.79%; in assay [5] it was 1.43%; in [6] it was 5.54%. Further, the inhibition stood at 6.42% in assay [7], 7.58% in assay [8], 13.1% in assay [9] and 8.79% in assay [10].

For the compound `COc1ccc(-c2oc3ncnc(N)c3c2-c2ccc(NC(=O)Nc3cc(C(F)(F)F)ccc3F)cc2)cc1`, the inhibition was 3.03% in [1]; -0.45% in assay [2]; 7.47% in assay [3]; 87.9% in assay [4]; 95.7% in [5]; 82.1% in assay [6]. The inhibition in assay [7] was determined as 87.1%; in assay [8] it was 87.3%; in assay [9], 87.6%; in assay [10], 85.7%.

On to `CCN(CC)S(=O)(=O)c1ccc(OC)c(Nc2ncc(-c3ccccc3)o2)c1`, for which the inhibition in [1] was 2.04%; in assay [2], 0.39%; in [3], -0.47%; in assay [4], 4.36%; in assay [5], 2.14%; in [6] it was 2.4%. Further, the inhibition in assay [7] is 2.35%; in [8] it was 9.54%; in assay [9] it was 13.8%; in assay [10], 5.55%.

Consider `COc1cc(Nc2nccc(Nc3ccc4c(C)n[nH]c4c3)n2)cc(OC)c1OC`, for which the inhibition in assay [1] is 5.15%; in assay [2], 4.13%; in [3] it was 20.9%; in assay [4], 28%; in assay [5], 71%; in [6], 6.23%. The inhibition amounted to 15.3% in [7], 41.4% in assay [8], 75.2% in assay [9] and 19.3% in [10].

For orientation: inhibition means the drop in the measured response relative to a control, in per cent.
